Source: PubChem BioAssay AID1839 (Johns Hopkins Ion Channel Center, 2009)
Out of some 2,400 compounds screened, about 220 (9.2%) were called active. For the sample, actives were picked, then their nearest neighbours and some compounds at random. Values without a mark were called inactive.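 The calls were made as follows: active = signal change above the mean of dofetilide-free buffer controls plus 3 SD, so a positive margin; inactive = the rest.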

Assay: nonspecific flux effects in parental CHO-K1, confirmation, counter-screen for hERG block protection project, cell-based, CHO-K1 parental line, FluxOR thallium flux (AID 1839);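 also: compounds applied alone with no dofetilide to cells lacking hERG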
Settings: CHO-K1 parental cells, FluxOR thallium flux fluorescence; at 10 µM

| Structure (SMILES) | signal change vs control minus 3*SD hit threshold (margin above threshold, higher = more increase) |
| --- | --- |
| Cc1[nH]n2c(=O)cc(C(C)C)nc2c1-c1ccccc1 | -21.7% |
| COc1ccc(-n2c(=S)[nH]c3ccccc3c2=S)cc1 | -30.8% |
| Cc1cc(C(=O)NNC(=O)c2cccs2)nn1C(C)(C)C | -25.3% |
| CSC(=S)N/N=C/c1ccccc1 | 18.1% (active) |
| O=C(NC(=S)N(Cc1ccccc1)Cc1ccccc1)c1ccccc1F | -6.4% |
| CC(C)Oc1c(Cl)cc(CNC(C)(C)CO)cc1Cl | -26.9% |
| CCOc1cc(N2CCOCC2)c(OCC)cc1NC(=O)Cc1ccccc1 | -13.5% |
| COc1cccc(C(=O)/C=C/Nc2ccc(S(=O)(=O)Nc3cnc4ccccc4n3)cc2)c1 | -33.7% |
| Cc1[nH]n2c(=O)cc(C(C)(C)C)nc2c1-c1ccccc1 | -21.1% |
| CC(Oc1ccc(Cl)cc1Cl)C(=O)NC(=S)N1CCc2ccccc21 (centres undefined) | -7.9% |
| CCn1c(=S)[nH]c2sc3c(c2c1=O)CCCCC3 | 37.1% (active) |
| Cc1ccc(N=Cc2cc(Cl)cc(Cl)c2O)nc1 | -26.6% |
| Nc1nonc1-n1nnc(C(=O)N/N=C/c2ccccn2)c1-c1ccccc1 | -22.7% |
| CNC(=S)Nc1sc2c(c1C(=O)OC)CCC2 | -15.1% |
| COc1ccc(C(=O)NNC(=O)C(=O)Nc2cccc3ccccc23)cc1 | 12.2% (active) |
| CCCCCN(C(=O)CCC(=O)OCC(=O)N(C)C1CCCCC1)c1c(N)n(CCCC)c(=O)[nH]c1=O | -20.9% |
| Cc1ccc(-c2nc3c(Cl)cc(Cl)cc3c(=O)n2O)cc1 | 65.6% (active) |
| CCn1c(SCC(N)=O)nc2sc3c(c2c1=O)CCCC3 | -14.4% |
| Cc1cc([N+](=O)[O-])ccc1-c1ccc(C2Nc3ccccc3C(=O)N2O)o1 (centres undefined) | -18.3% |
| COC(=O)CSc1nc(N2CCCCC2)c2c(c1C#N)CCCC2 | -8.9% |
| O=C1NCCN1Cc1ccccc1F | -30.6% |
| COC(=O)C1=C(C)NC2=C(C(=O)CCC2)C1c1ccc(-c2ccsc2C(=O)OC)o1 (centres undefined) | -17.8% |
| O=C(NC(=S)Nc1ccccc1F)c1ccc(Br)o1 | 23% (active) |

| Structure (SMILES) | signal change vs control minus 3*SD hit threshold (margin above threshold, higher = more increase) |
| --- | --- |
| CCn1c(=S)[nH]c2c(c1=O)C(C)(C)Cc1ccccc1-2 | -6.7% |
| CC1=NN(C(=O)c2ccc(Cl)cc2)C(O)(c2ccccc2)C1 (centres undefined) | -21.7% |
| Cc1ccc(C(C)NC(=O)C2CCCC2)cc1C (centres undefined) | 0.7% (active) |
| CCOC(=O)C1=C(c2ccccc2)NC(=O)NC1c1ccc(OC)c(OC)c1 (centres undefined) | -32.6% |
| CNC(=O)c1ccc(NC(=O)CN2c3cccc4cccc(c34)S2(=O)=O)cc1 | -22% |
| Cc1ccc2nsnc2c1S(=O)(=O)Nc1cccc2nsnc12 | -18.7% |
| Cc1ccc(-c2n[nH]c(=S)nc2-c2ccc(C)cc2)cc1 | -27.5% |
| CCC(C)(C)C1CCc2c(sc(NC(=O)c3ccccc3C(=O)O)c2C#N)C1 (centres undefined) | -7% |
| O=C(NN=C1c2ccccc2-c2ccccc21)c1ccccc1 | -27.5% |
| Cc1c(Cl)cccc1NC(=S)N=Nc1c(O)n(CN2CCOCC2)c2ccccc12 | -31.2% |
| O=c1ccc(N=Nc2ccccc2)ccc1O | 27.6% (active) |
| CC(C)COn1c(=S)[nH]c2ccccc2c1=O | -10.2% |
| COc1ccc(NC(=O)C(=O)NNC(=O)c2cccs2)c(OC)c1 | -7.2% |
| COCCNC(=O)C1CCN(S(=O)(=O)N2CCC3(CC2)OCCO3)CC1 | -40.3% |
| Cc1sc2nc(C(C)C)nc(SCC(=O)NCc3ccco3)c2c1C | -12.6% |
| COc1ccc2nc(NC(=S)NC(=O)c3ccco3)sc2c1 | 0.7% (active) |
| Cc1[nH]c(=S)sc1Cc1ccc(Cl)c(Cl)c1 | -29.6% |
| O=C(NC(=S)NCCc1ccccc1)c1cccc(Cl)c1 | -28.3% |
| COc1ccc(-n2nc(C)cc2Nc2ccccc2C(=O)O)cc1 | 0.3% (active) |
| COc1cccc(C(=O)NNC(=O)C(=O)Nc2ccc(C)c(Cl)c2)c1 | 13.6% (active) |
| COc1cccc2sc(Nc3nnc(-c4ccc(F)cc4)o3)nc12 | 13.1% (active) |
| Cc1ccc(-c2csc3nc[nH]c(=S)c23)cc1 | -1.7% |
| O=C(N/N=C/c1ccc(Sc2ccccn2)o1)c1cc2ccccc2cc1O | -17.7% |

| Structure (SMILES) | signal change vs control minus 3*SD hit threshold (margin above threshold, higher = more increase) |
| --- | --- |
| CCOC(=O)NC(=O)/C(C#N)=N\Nc1ccc(Cl)cc1 | -36.7% |
| CCc1ccc(C(C)NC(=O)C2CCCC2)cc1 (centres undefined) | -18.1% |
| Cc1cccc(/C=N/n2c(COc3ccccc3)n[nH]c2=S)c1 | -23.1% |
| Cc1ccc(OCC(=O)NC(=S)Nc2ccc(Br)cn2)cc1 | -4.8% |
| Cc1[nH]n(-c2ccccc2)c(=O)c1N=Nc1ccc(C(N)=O)cc1 | -43.3% |
| Cn1cc([N+](=O)[O-])c(C(=O)N/N=C\c2c[nH]c3ccccc23)n1 | -27% |
| Cc1c(C#N)c(O)[nH]c(=O)c1N=Nc1ccc(Br)cc1C(=O)O | -28.4% |
| Cc1cc(=O)oc2cc(OC(C(=O)O)c3ccccc3)ccc12 (centres undefined) | -33.7% |
| CCOc1ccccc1Nc1nc(-c2sc(C)nc2C)cs1 | -38.3% |
| CON/C=N/C(=S)Nc1ncc(C(F)(F)F)cc1Cl | 16.5% (active) |
| CCOC(=O)c1nc(C)n(-c2ccc(Cl)cc2)n1 | -24.3% |
| COc1ccc2nc(/N=C/c3c(C)[nH]n(-c4ccc(C)cc4C)c3=O)sc2c1 | 22.3% (active) |
| O=C(NC(=S)Nc1nc2c(s1)CCCC2)c1ccc(C(=O)c2ccccc2)cc1 | -36.7% |
| CCN(CC)S(=O)(=O)c1cc(OC)ccc1N=Nc1ccc(O)c2ncccc12 | 5.8% (active) |
| CCOC(=O)c1cccc(C(=O)Nc2nc3ccc(OC)cc3s2)n1 | -31.4% |
| CC(C)C(=O)Nc1ccc(NC(=O)CCc2ccccc2)cn1 | -33.7% |
| Cc1ccc(C(=O)Nc2nc3ccccc3c(=O)s2)cc1 | -16.6% |
| COc1cc(CNn2nnnc2N)ccc1OCC(=O)NC(C)(C)C | -34.7% |
| CC(C)(C)c1ccc(C(=O)NC(=S)N2CCCC2)cc1 | -17.2% |
| COc1cccc(C(=O)NNC(=O)C(=O)Nc2ccc(OC)cc2OC)c1 | -6.2% |
| CC(C)C1Cc2c(sc3[nH]c(=S)n(Cc4ccccc4)c(=O)c23)CO1 (centres undefined) | -10.8% |
| Oc1c(Cl)cc(Cl)cc1Sc1cc(Cl)cc(Cl)c1O | 53.5% (active) |
| O=C(NC(=S)N1CCCc2ccccc21)c1ccccc1 | -30.8% |
